This is a sample that favours compounds with a hit; in the whole collection about 8% have one here.
SARS PLpro yeast: blocks SARS-CoV papain-like protease in a yeast assay; S. cerevisiae expressing SARS-CoV PLpro, growth rescue; Potency, µM (top dose mostly 32.9 µM), without a hit: at the top dose activity, positive = growth rescue, usual class: activators; actives 0.19% (n = 330,000); calls by dose curve; note: potency is the fitted concentration of half-maximal effect; 0% is about no effect; nearly all actives have a fitted effect of over 55% in size
FMDV antiviral: blocks foot and mouth disease virus. actives 1.2% (n = 410,000). FMDV antiviral cell-based qHTS. Potency, µM (highest dose often 57.9 µM), for the others: top-dose activity change, negative = inhibition, usual class: inhibitors. AID 1159524; calls by dose curve; tested in HEK293T cells; note: read-out not given here; potency is the fitted concentration of half-maximal effect; % is set by controls: 0 for no effect and ±100 for the full control effect; nearly all actives have a fitted effect of over 45% in size
HCV inh: HCV inhibition; AID 651820; actives 3.4% (n = 340,000); Potency, µM (top dose mostly 41.8 µM), for inactives: at the highest dose activity change, negative = inhibition, usual class: inhibitors; Huh7.5.1 HCVcc-Cre infection, luciferase reporter, 44 h; active = well fitted inhibition curve with a large enough effect; inconclusive = small, poorly fitted or top-dose-only effect, or another doubt; inactive = no such curve, though single readings can be large or run the other way; note: potency is the fitted concentration of half-maximal effect; % is set by controls: 0 for no effect and ±100 for the full control effect
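Infectious HCVcc-Cre (~0.5 moi) was added to cells just after compound, with cells seeded 4 h earlier at 1,000 per well. Luciferase activity after 44 h culture reported infection; substrate was incubated 15 min at room temperature before reading.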
HCMV antiviral: blocks human cytomegalovirus replication; actives 4.5% (n = 410,000); AID 1259415; activity change, negative = inhibition, % at 57.5 µM; HFF cells, HCMV-luciferase reporter, 72 h; stronger effect = lower value; in the data active = activity change below about -60%; inconclusive = no clear call, values can overlap the other calls; inactive = above about -39%; note: % is set by controls: 0 for no effect and ±100 for the full control effect
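Two compound doses tested in HFFs infected with HCMV-luciferase, MOI 1 PFU/cell, 72 h at 37C. Lysate luminescence read with OneGlo; data normalized against buffer-only and 10uM Salinomycin inhibitor controls.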
Lassa entry inh: blocks Lassa virus binding to or entry into cells | Lassa virus pseudotype entry inhibition, cell reporter | Potency, µM (top dose mostly 37.9 µM), for inactives: at the highest dose activity change, negative = inhibition, actives largely listed as inhibitors | actives 1.2% (n = 300,000); calls by dose curve; tested in HEK293 cells; note: potency is the fitted concentration of half-maximal effect; % is set by controls: 0 for no effect and ±100 for the full control effect; nearly all actives have a fitted effect of over 50% in size
Marburg entry inh: inhibitors of Marburg virus binding or cell entry. AID 540276. Marburg virus pseudotyped entry inhibition, cell reporter. actives 1.8% (n = 300,000). Potency, µM (series often up to 37.8 µM), for the others: at the top dose activity change, negative = inhibition, usual class: inhibitors; calls by dose curve; tested in HEK293 cells; note: potency is the fitted concentration of half-maximal effect; % is set by controls: 0 for no effect and ±100 for the full control effect
* marks the source's active call; other numbers are inactive results; ? = inconclusive; . = not tested or not shown; ! = not active in a repeat; [ ] = dose if it differs, or a comment.

SMILES | SARS PLpro yeast | FMDV antiviral | HCV inh | HCMV antiviral | Lassa entry inh | Marburg entry inh
Cc1noc(C)c1NC(=O)N(C)C[C@@H]1Oc2c(NC(=O)NC(C)C)cccc2C(=O)N([C@@H](C)CO)C[C@@H]1C | 4.2% | -15.3% | 14.6% | 14.4 | . | .
CCOCCCNC(=O)C(NC(=O)c1ccc(NC(C)=O)cc1)c1ccc(C)cc1 (centres undefined) | 2.9% | 11.0% | 3.9% | 26.5 | 3.9% | ?
CC(C)C(=O)Nc1cccc(NC(=O)c2cccc([N+](=O)[O-])c2)c1 | 0.2% | -2.8% | -22.6% | -10.0 | 1.9% | 2.1%
COc1cc(/C=N/NC(=O)c2ccc3ccccc3c2)ccc1Oc1ccc([N+](=O)[O-])cn1 | 8.9% | ? | 3.55µM* | ? | -26.7% | -10.8%[46.1 µM]
COC(=O)c1cc(CNC(=O)c2cccc(C)c2)cc(NC(=O)c2ccncc2)c1 | . | -5.8% | . | . | . | .
COc1ccc(C2NC(=O)c3sc(=S)n(-c4ccccc4)c3N2)cc1 (centres undefined) | 2.0% | 0.0% | -7.2% | -25.4 | -18.2% | -2.8%
CCc1c(-c2ccccc2)nc2ccccc2c1C(=O)NCCc1ccccc1 | . | -4.6% | . | -17.3 | ? | .
CC1Sc2n(c3ccccc3[n+]2C)N=C1c1ccccc1 (centres undefined) | -16.4% | ? | -17.4% | -96.6* | ? | ?
COc1cc(CNC2CCCC2)cc(Cl)c1OCc1ccc(F)cc1 | -6.5% | -26.9% | 1.26µM* | 33.7 | ? | ?
O=C(Nc1ccccc1)Nc1nc(-c2ccccc2)cs1 | -0.8% | -2.8% | -17.4% | ? | . | .
OCC1OC(Oc2c[nH]c3ccccc23)C(O)C(O)C1O (centres undefined) | -1.2% | -24.1% | 17.6% | -97.6* | . | .
CC(=O)c1c(C)[nH]c(C(=O)N2CCN(S(=O)(=O)c3ccc(C)cc3C)CC2)c1C | 1.1% | -25.5% | -11.3% | 7.9 | . | .
Cc1nnc(N2CCN(c3ccccc3F)CC2)c2c1nnn2Cc1ccccc1Cl | . | ? | . | -4.0 | 11.9%[46.1 µM] | ?
Cc1ccc(C)c(NC(=O)CCOc2ccccc2)c1 | -1.0% | 4.8% | 10.3% | -67.5*! | -6.0%[46.1 µM] | -11.8%[46.1 µM]
NS(=O)(=O)c1cccc(NC(=O)c2ccc(NS(=O)(=O)c3cccc([N+](=O)[O-])c3)cc2)c1 | 2.5% | 9.8% | 0.6% | -75.4* | 8.6% | 19.8%
COc1ccc2c3c(n(C)c2c1)[C@@H](CO)N(C)CC31CN(C(=O)CN2CCOCC2)C1 | . | . | . | 4.5 | . | .
COc1ccccc1NC(=O)Cn1c(=O)n(Cc2nc(C)no2)c(=O)c2cc3c(cc21)OCO3 | . | -12.0% | . | -2.1 | 2.1%[46.1 µM] | .
Cc1nc2c(C(=O)NCc3ccco3)cnn2c(C)c1Cc1ccc(F)cc1Cl | -3.3% | ? | 12.6µM* | -1.2 | -11.2% | ?
COC(=O)c1ccc(C2c3[nH]c4ccccc4c3C[C@H]3C(=O)N(C4CCN(Cc5ccccc5)CC4)CC(=O)N23)cc1 (some centres undefined) | -0.1% | 0.0% | 10µM* | -1.4 | . | .
COC(=O)C12OCC34C(CC5C(C)=C(O)C(=O)CC5(C)C3C(O)C1O)OC(=O)C(OC(=O)/C=C(\C)C(C)C)C24 (centres undefined) | . | -31.3% | ? | -98.4* | ? | ?
Cc1onc(-c2c(Cl)cccc2Cl)c1C(=O)Nn1cnnc1 | 0.3% | -11.5% | 5.1% | 0.5 | 2.2% | 18.7%
CC(C)CCCN1CCN=C1N(C)C | -0.9% | -9.8% | 13.4% | -73.8* | . | .
CCN1c2ccccc2NC2N=C(OC)C(c3ccccc3)C21 (centres undefined) | -2.9% | -11.5% | 1.7% | . | -34.2%[14.3 µM] | 23.1µM*
CC(=O)Nc1cc2c(s1)c1cnn(Cc3ccccc3F)c(=O)c1n2C | -2.0% | . | . | . | . | .
COc1ccc(-c2cn3cccnc3n2)cc1NC(=O)c1c(F)cccc1F | . | 16.0% | . | -28.0 | ? | .
SMILES | SARS PLpro yeast | FMDV antiviral | HCV inh | HCMV antiviral | Lassa entry inh | Marburg entry inh
COc1ccc(C(=O)NCC2Cc3cc(C)cc(-c4nc5ccccc5s4)c3O2)c(OC)c1OC (centres undefined) | . | -26.3% | . | . | . | .
CN(C)C(=O)CCC(=O)NCC1Cc2cccc(-c3ccccc3C(F)(F)F)c2O1 (centres undefined) | . | -15.7% | . | . | . | .
Nc1nc(=S)c2ncn([C@@H]3O[C@H](CO)[C@@H](O)[C@H]3O)c2[nH]1 | . | -29.5% | 2.24µM* | -88.7* | . | .
C=CCn1c(C)c(/C=C/c2cc[n+](C)cc2)c2ccccc21 | -1.7% | ? | ? | -95.6* | ? | 2.82µM*
O=C(CCN1C(=O)/C(=C/c2ccc3c(c2)OCO3)SC1=S)Nc1ccccc1 | -1.0% | 7.8% | 1.3% | 16.9 | -0.5% | -4.5%
CC(C)(C)c1ccc(C(=O)NCC(c2cccs2)S(=O)(=O)c2ccc(F)cc2)cc1 (centres undefined) | . | 20µM* | . | -31.2 | ? | .
CC(C)(C)OC(=O)N(Cc1ccccc1)Cc1ccc(OCc2cccc(NC(=O)C3CC3)c2)cc1 | . | 14.1µM* | ? | ? | . | .
COc1ccc(NC(=O)CC2C(=O)N(c3ccccc3)C(=O)N2Cc2cccnc2)cc1 (centres undefined) | . | -10.1% | . | -33.2 | 0.0%[46.1 µM] | .
CC(C)CCNC(=O)c1ccc2c(c1)N(Cc1ccccc1F)C(=O)c1ccccc1S2=O (centres undefined) | . | 0.0% | . | 1.8 | ? | -6.5%[46.1 µM]
c1ccc2sc(SCSc3nc4ccccc4s3)nc2c1 | -0.1% | 54.5% | 5.6% | -19.6 | . | .
CC(C)CCNC(=O)c1ccc(NC(=O)N2CCCCc3ccccc32)cc1 | . | -13.7% | . | 5.0 | . | ?
COc1ccc(OC(C)C(=O)N(C)Cc2nc(-c3ccc(C)cc3)no2)cc1 (centres undefined) | -14.5% | ? | 14.1µM* | -32.3 | . | -0.8%[46.1 µM]
C[C@H]1CN([C@@H](C)CO)C(=O)c2cc(NC(=O)C3CCCCC3)ccc2O[C@H]1CN(C)C(=O)Nc1ccc2c(c1)OCO2 | 1.9% | -15.0% | 1µM* | 20.5 | . | .
COc1ccc(/C=N/NC(=O)c2cccc([N+](=O)[O-])c2)cc1OC(=O)c1ccccc1 | -3.7% | 32.7% | 11.2µM* | -35.5 | ? | ?
Fc1ccc(-c2nccc3[nH]nc(-c4ccccc4)c23)cc1 | . | . | . | -30.9 | . | .
CN1c2ccccc2[C@@]2(O)C(=O)[C@@]1(C)[C@@H]1C=CCC[C@H]12 | . | . | . | . | . | 28.8%[14.2 µM]
COc1ccc(NC(=O)C(C)N2c3cccc4cccc(c34)S2(=O)=O)cc1OC (centres undefined) | 14.5% | . | 6.31µM* | -79.9* | -3.2% | ?
COc1ccc(C)c2sc(N(CCCN(C)C)C(=O)c3ccc(S(=O)(=O)N4CCc5ccccc5C4)cc3)nc12 | . | ? | ? | -97.8* | ? | ?
COc1ccc(CNc2nc(-c3ccco3)nn2C(=O)CC(C)C)cc1 | . | 11.1% | . | 72.1 | ? | ?
O=C(Cn1cccn1)N1CCCC(N2CCN(c3cccc(C(F)(F)F)c3)CC2)C1 (centres undefined) | -9.0% | 0.6% | . | -2.6 | 4.1% | -16.7%
Cc1cccc(CNC(=O)c2cnn(-c3nccc(-c4ccccc4C(F)(F)F)n3)c2C)n1 | . | -10.4% | . | . | . | .

Assay outcomes: PubChem BioAssay, National Center for Advancing Translational Sciences (NCATS)
